Reference: PubChem BioAssay (NCI)
Compounds without any hit were thinned out: in the full panel of roughly 83,000, 20% have a hit.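 Single-dose data. Exposure time 48 hours. Values below 10 considered active.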 Unmarked numbers belong to inactive results. Calls of active or inactive are those of the source.

Experiments:
Test in all cases: NCI-60 one-dose screen, 48 h (100 = growth as untreated, 0 = no growth, -100 = all killed)
Settings in all cases: 10 µM unless noted
HCT-15 colon = system: HCT-15 colon
HT29 colon = system: HT29 colon
SNB-75 CNS = system: SNB-75 CNS
SNB-19 CNS = system: SNB-19 CNS
PC-3 prostate = system: PC-3 prostate
SK-MEL-5 melanoma = system: SK-MEL-5 melanoma
UACC-62 melanoma = system: UACC-62 melanoma
LOX IMVI melanoma = system: LOX IMVI melanoma
SK-MEL-28 melanoma = system: SK-MEL-28 melanoma
U251 CNS = system: U251 CNS

| SMILES | growth (HCT-15 colon) | growth (HT29 colon) | growth (SNB-75 CNS) | growth (SNB-19 CNS) | growth (PC-3 prostate) | growth (SK-MEL-5 melanoma) | growth (UACC-62 melanoma) | growth (LOX IMVI melanoma) | growth (SK-MEL-28 melanoma) | growth (U251 CNS) |
| --- | --- | --- | --- | --- | --- | --- | --- | --- | --- | --- |
| COC1=CC(=O)O[C@@H](/C=C/c2ccc3c(c2)OCO3)C1 | 103% | 111% | 116% | 101% | 83.5% | 116% | 94% | 98.2% | 120% |  |
| COC1CC2c3ccccc3C1C(C)=[N+]2C (stereo unspecified) | 101% | 96.6% | 71.7% | 100% | 84.8% | 106% | 91.8% | 94.7% | 145% |  |
| CC(=O)[O][Hg][c]1c(N)c(C)cc(C)c1F | -14.2% (active) | 10% (active) | 32% | 112% | 51.9% | 41% | 27.8% | -70.1% (active) | -39.1% (active) |  |
| O=NN1CCCc2cccc(O)c21 | 27.2% | 94.6% | 21.8% | 31% | 51.8% | 19.9% | 26.7% | 23.9% | 67.2% |  |
| C[n+]1c(/C=C/c2ccc(N(CCCl)CCCl)cc2)sc2ccccc21 | 82.2% | 40.9% | 74.5% | 60.9% | 36% |  |  | 36.6% | 81.4% |  |
| N#Cc1c(Br)n(C2OC(CO)C(O)C2O)c2ncnc(N)c12 (stereo unspecified) | 43.9% | 43.8% | 76.2% | 101% | 16.5% |  | 77.9% | 57.2% | 43.7% |  |
| N#CC1(C#N)C(c2ccc(N(CCCl)CCCl)cc2)OC23CCCCC2C1(C#N)C(=N)O3 (stereo unspecified) | 90.6% | 106% | 63.3% | 84.4% | 74.8% | 83.3% | 53.2% | 68.6% | 111% |  |
| O=C(CC1(O)C(=O)N(Cc2ccccc2)c2ccc(F)cc21)c1ccc(C(=O)NCC2CCC3(CC2)OOC2(CCCCC2)OO3)cc1 (stereo unspecified) | -14.3% (active) | -70.2% (active) | -62.1% (active) | 16.8% | -58.8% (active) |  | -12.5% (active) | -84.5% (active) | 51.5% |  |
| C[C@@H]1CCC2[C@@H](C)[C@H](OC(=O)CCC(=O)NCCNC(=O)Cc3cc(=O)oc4cc(N(C)C)ccc34)O[C@@H]3O[C@]4(C)CC[C@@H]1C23OO4 (stereo partly specified) | 7.81% (active) | 26.4% | 60.9% | 65% | 19.1% |  | 31.7% | -7.91% (active) | 57.5% |  |
| COc1ccc(N(CC(=O)NCCC[Te]c2ccccc2)C(=O)CCSC2=C(C)C(=O)c3ccccc3C2=O)cc1 | -15.7% (active) | 1.86% (active) | 13.2% | -12.4% (active) | 0.627% (active) | -96.7% (active) | -25.4% (active) | -50.1% (active) | -18.1% (active) |  |
| CC(C)(NC(=O)O[C@@H]1CN2CCC1CC2)c1csc(-c2ccc(F)cc2)n1 | 102% | 104% | 67.2% | 97.9% | 99.5% | 99.2% | 87.9% | 90.5% | 103% |  |
| COC(=O)[C@@H](C)C[C@H](Cc1cn(C)c2ccccc12)NC(=O)c1csc([C@@H](C[C@H](C(C)C)N(C)C(=O)[C@@H](NC(=O)[C@H]2CCCCN2C)C(C)C)OC(C)=O)n1 | 9.96% (active) | 3.4% (active) | 59% | 35.6% | 24.3% | -38.4% (active) | 47.8% | 19.1% | 60.6% |  |
| Cn1cc(C2=C(c3cn(C4CCN(Cc5ccccn5)CC4)c4ccccc34)C(=O)NC2=O)c2ccccc21 | 85.9% | 14.3% | 57.8% | 101% | 92.2% | 69.2% | 13.7% | 48.5% | 18.7% |  |
| C=CC[PH+](c1ccccc1)c1ccccc1.C=CC[PH+](c1ccccc1)c1ccccc1.[Cl][Pt][Cl] | 31.4% | 41.1% | 66.2% | 70.5% | 54.4% | 85.8% | 52.9% | -6.81% (active) | 28.4% |  |
| c1ccc(COc2ccc3[nH]cc(CCN(Cc4ccccc4)Cc4ccccc4)c3c2)cc1 | 47.2% | 83.5% | 89.2% | 104% | 57.7% | 88.3% |  | 81.8% | 104% |  |
| CC(=O)O[C@H](C[C@H](C(C)C)N(C)C(=O)[C@@H](NC(=O)[C@H]1CCCCN1C)C(C)C)c1nc(C(=O)N[C@@H](Cc2ccccc2)C[C@H](C)C(=O)O)c(C(C)C)s1 | 8.7% (active) | 2.43% (active) | 22.6% | 27.6% | 29.9% | -43.9% (active) | 31.1% | 10.5% | 60.9% |  |
| C=C(C)[C@@]12OC3(/C=C/C=C/CCCCC)O[C@@H]1[C@@H]1[C@@H]4O[C@]4(CO)[C@@H](O)[C@]4(O)C(=O)C(C)=C[C@H]4[C@@]1(O3)[C@H](C)[C@H]2OC(=O)c1ccccc1 | 67.1% | 14.1% | 56.6% | 92.8% | 28.6% |  | 59.7% | 50.9% | 81.5% |  |
| CN1CCC(c2c[nH]c3ccccc23)C1 (stereo unspecified) | 102% | 100% | 95.5% | 95.2% | 112% | 130% | 107% | 88.2% | 107% |  |
| Nc1cc2nc3ccccc3nc2cc1N | 88.5% | 105% | 85.5% | 85.6% | 79.3% | 87% |  | 80.8% | 129% |  |
| CC12CCC3C(C=CC4=C(N)C(=O)CCC43C)C1CCC2=O (stereo unspecified) | 73% | 51.2% | 94.2% | 103% | 46.5% |  | 81% | 60.6% | 103% |  |
| Nc1ccc(OCCNS(=O)(=O)c2cccc(S(=O)(=O)F)c2)c(Cl)c1 | 93.4% | 106% | 50.5% | 96.6% | 97.6% | 97.1% | 93.2% |  | 88.8% |  |
| C[S+]1C=Cc2ccccc2C1c1ccc(Cl)cc1 (stereo unspecified) | 96.8% | 84.9% | -70.7% (active) | 110% | 73.5% | 99.3% | 95.8% | 91.1% | 103% |  |
| Nc1nnnc2nc[nH]c12 | 20.9% | 38.4% | 45.8% |  | 11.5% | 33.8% | -50.9% (active) | 6.61% (active) | 14.8% | 19.4% |
| Clc1ccc(CSC(Cn2ccnc2)c2ccc(Cl)cc2Cl)cc1 (stereo unspecified) | 29% | 30.5% |  | 47.3% | 15% | -9.89% (active) | 29.5% | 18% | 62.3% | 27.8% |
| C#C[C@]1(OC(=O)CCCCCC)CC[C@H]2[C@@H]3CCC4=CC(=O)CC[C@@H]4[C@H]3CC[C@@]21C | 39.9% | 9.11% (active) |  | 53.7% | 32.7% | 20.5% | 25.6% | 8.13% (active) | 43.3% | 50.9% |
| COC(=O)[C@@H](C)C[C@H](Cc1ccccc1)NC(=O)c1csc([C@@H](C[C@H](C(C)C)N(C)C(=O)C2(NC(=O)[C@H]3CCCCN3C)CC2)OC(C)=O)n1 | 20.5% | 9.71% (active) |  | 68.2% | 12.3% | -40.2% (active) | 41.1% | 3.04% (active) | 58.7% | 4.91% (active) |
| CCCCCCCC(=O)OCC(=O)[C@]1(O)Cc2c(O)c3c(c(O)c2[C@@H](OC2CC(N)C(O)C(C)O2)C1)C(=O)c1c(OC)cccc1C3=O (stereo partly specified) | -61.5% (active) | -63.5% (active) | -79.5% (active) |  | -100% (active) | -91.2% (active) | -75.4% (active) | -4.4% (active) | -84% (active) | -46.5% (active) |
| Fc1cccc(NCOOC2(OOCNc3cccc(F)c3)CCCCC2)c1 | 99.2% | 96% |  | 96.2% | 88.9% | 95.2% | 104% | -68.9% (active) |  | 102% |
